Compounds with a hit are over-represented: about 7.7% of the library has one in this group of screens.
Sm TGR block: blocks Schistosoma mansoni thioredoxin glutathione reductase; purified TGR, DTNB reduction, TNB absorbance 405 nm; AID 485364; 360,000 tested, 3% active; Q962Y6; Potency, µM (titrated, usually from 114 µM), for inactives: top-dose activity change, negative = inhibition, usual class: inhibitors; also: potency is read from the fitted curve at half-maximal effect; nearly all actives have a fitted effect of over 60% in size
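First, TGR (20 nM dispensed) and NADPH were mixed with compound. Second, a 15 min room-temperature incubation followed. Third, further NADPH and then DTNB were added to start the reaction. Finally, TNB absorbance was monitored kinetically.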
RE007 growth inh: less growth of the S. pombe RE007 Vpr strain; S. pombe RE007 Vpr strain, BacTiter-Glo ATP luminescence, 24 h; AID 651644; Potency, µM (titrated, usually from 92.2 µM), without a hit: top-dose activity change, negative = less growth, usual class: inhibitors; 360,000 tested, 0.21% active; active = well fitted falling curve with a large enough effect; inconclusive = small, poorly fitted or top-dose-only effect; inactive = no such curve, though single readings can be large or run the other way; also: potency is read from the fitted curve at half-maximal effect; nearly all actives have a fitted effect of over 50% in size
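Fission yeast RE007 carrying one integrated HIV-1 vpr copy, seeded at OD 0.01 in PMG+AL medium with 23 nL pinned compound. Grown 24 h at 30 degrees; viability read by BacTiter-Glo luminescence after 5 min.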
Tb PYK inh: blocks Trypanosoma brucei pyruvate kinase; Potency, µM (series often up to 76.8 µM), inactives show at the top dose activity, negative = inhibition, most hits filed as inhibitors; TbPYK enzyme, Kinase-Glo Plus ATP luminescence, 45 min; 410,000 tested, 0.12% active; Q57TT1; also: potency is read from the fitted curve at half-maximal effect; nearly all actives have a fitted effect of over 50% in size
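Luminescence from Kinase-Glo Plus, added after a 45-minute room-temperature reaction, served as the end-point read-out. The enzyme and substrate were preincubated with compound before ADP (130 uM final) initiated turnover. Concentration-effect curves came from normalized qHTS data.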
HCMV antiviral: blocks human cytomegalovirus replication; 410,000 tested, 4.5% active; AID 1259415; activity change, negative = inhibition, % at 57.5 µM; HFF cells, HCMV-luciferase reporter, 72 h; hits give low values; in the data active = activity change below about -60%; inconclusive = no clear call, values can overlap the other calls; inactive = above about -39%
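Inhibition of viral replication was scored as loss of reporter luminescence in HFFs infected with HCMV-luciferase (MOI 1 PFU/cell) for 72 h; compounds tested at 2 doses, normalized to buffer and Salinomycin controls.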
FMDV antiviral: foot and mouth disease virus antiviral activity. 410,000 tested, 1.2% active. FMDV antiviral cell-based qHTS. AID 1159524. Potency, µM (doses to about 57.9 µM), for the others: at the top dose activity change, negative = inhibition, hits mostly inhibitors; calls by dose curve; tested in HEK293T cells; also: read-out not given here; potency is read from the fitted curve at half-maximal effect; nearly all actives have a fitted effect of over 45% in size
FBPA Giardia inh: Giardia lamblia aldolase inhibition; A8B2U2; purified Giardia FBPA; Potency, µM (series often up to 59.6 µM), for inactives: at the top dose activity, negative = inhibition, most hits filed as inhibitors; 290,000 tested, 0.71% active; also: potency is read from the fitted curve at half-maximal effect; nearly all actives have a fitted effect of over 55% in size
Target sequence (A8B2U2 whole entry, looked up): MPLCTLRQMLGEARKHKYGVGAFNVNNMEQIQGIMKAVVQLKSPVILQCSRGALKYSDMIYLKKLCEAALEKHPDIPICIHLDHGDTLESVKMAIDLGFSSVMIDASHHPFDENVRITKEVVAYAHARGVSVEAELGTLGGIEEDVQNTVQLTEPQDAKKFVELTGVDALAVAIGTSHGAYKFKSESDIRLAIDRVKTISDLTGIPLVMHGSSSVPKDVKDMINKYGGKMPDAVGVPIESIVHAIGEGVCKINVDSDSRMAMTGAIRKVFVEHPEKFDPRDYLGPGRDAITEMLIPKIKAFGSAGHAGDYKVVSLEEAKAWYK
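40 nM FBPA preincubated 10 min at RT with compound (up to 57.5 uM final), then substrate plus GAPDH/TPI/NAD/arsenate coupling and diaphorase/resazurin added. Fluorescence read after 20 min at RT, 525/598 nm.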
Active calls of the source: *; ? = inconclusive; · = not tested or not shown; ! = a repeat was not active; [ ] = remark or other dose. Unless noted, calls follow the shape of the dose curve; as a rule, active = well fitted curve in the direction sought with a large enough effect; inconclusive = small, poorly fitted or top-dose-only effect, or another doubt; inactive = no such curve, though single readings can be large; an effect the other way counts as inactive or inconclusive. % is scaled to controls: 0 for no effect and ±100 for the full control effect.

SMILES | Sm TGR block | RE007 growth inh | Tb PYK inh | HCMV antiviral | FMDV antiviral | FBPA Giardia inh
CCOCCn1cnc2sc(C(=O)Nc3ccccc3C(=O)OC)c(C)c2c1=O | 1% | · | 6% | 8 | -10% | ·
CCCc1ccc(NC(=O)C2CCN(c3cnccn3)CC2)cc1 | 7% | -12% | 2% | -64*! | -16% | ·
CC(=O)N1CCN(c2ccc(Nc3ncnc4c3oc3ccccc34)cc2)CC1 | 0% | -11% | -11% | ? | 28µM* | -17%
COc1ccc(NC(=O)CN2C(=O)CCn3nc(-c4cccn4C)cc32)cc1Cl | -22% | · | 5% | 1 | -13% | ·
CCc1c(-c2ccc(Cl)cc2)ncn1Cc1cccc(-c2ccccc2)c1 | · | -3% | · | -35 | ? | ·
COc1cc(/C=C2\SC(=S)N(CCC(=O)NC3CCCC3)C2=O)cc(OC)c1OC | -1% | 2% | 1% | 18 | ? | -2%
C=C(C)COc1ccc(-c2n[nH]c(C)c2-c2ccc(OC)c(OC)c2)c(O)c1 | 5% | 4% | -8% | -84* | ? | -15%
Cc1ccc(CNC(=O)CCCc2nnc3n(C)c(=O)c4sccc4n23)cc1 | -2% | · | 3% | 2 | -27% | ·
CCOC(=O)C1CCN(c2c(NCc3ccc(C(=O)NCCOC)cc3)c(=O)c2=O)CC1 | 0% | -16% | -2% | ? | -13% | -3%
CCOc1ccc(C(=O)Nc2ccc(-c3nc4cc(CC)ccc4o3)cc2)cc1 | 5% | · | 3% | -74* | -25% | ·
C=CCn1cc(C(=O)NCc2cccnc2)c(=O)c2cc(S(=O)(=O)N(CC)CC)ccc21 | -5% | -3% | -1% | -61* | -11% | 0%
CCC(O)C1CCN(C(=O)c2cc(COc3ccc4ncccc4c3)on2)CC1 (stereo not given) | 8% | 6% | -1% | · | ? | 1%
Cc1ccc(NC(=O)C2CCN(S(=O)(=O)c3ccc4c(c3)NC(=O)C(C)S4)CC2)c(Cl)c1 (stereo not given) | 5% | -6% | 0% | 0 | 18µM* | ·
CCCCCCCCCCCCC/C=C/[C@@H](O)[C@H](COP(=O)([O-])OCC[N+](C)(C)C)NC(=O)CCCCCCCCCCCCCCCCC | · | · | · | · | · | 5%
Cc1cc(C)c(C#N)c(SCc2cn3ccccc3n2)n1 | 3% | -7% | -1% | -77* | -21% | -23%
CCn1cc([N+](=O)[O-])c(C(=O)Nc2nc3ccc(OC)cc3s2)n1 | · | -5% | 3% | -89* | 32% | 18%
O=C(CCC1N=C2c3ccccc3N=C(SCC(=O)Nc3ccc(F)cc3)N2C1=O)NCc1cccs1 (stereo not given) | 3% | · | -3% | -80* | ? | ·
CCC1(C2CCN(Cc3ccoc3)CC2)NC(=O)N(CC2COc3ccccc3O2)C1=O (stereo not given) | · | · | · | · | -13% | ·
O=c1cc(-c2ccc(O)cc2)oc2ccc3ccccc3c12 | 1% | -25% | ? | -86* | 5.6µM* | ·
COC(=O)NC(c1cccc(C)c1)[C@]1(C(C)=O)CCOC1=O (stereo not given in full) | · | · | · | · | · | 1%[12.9 µM]
O=C(Nc1cccc2nsnc12)c1ccc(-c2cccc(Cl)c2)o1 | 6.3µM* | ? | -5% | -9 | 4% | ?
COc1cccc(-c2cc3c(Nc4ccc(OC)cc4C)nccc3n2C)c1 | · | · | · | -2 | · | ·
CO/N=C/c1ccc(N2CCN(C(=O)c3ccc(Cl)cc3Cl)CC2)c([N+](=O)[O-])c1 | 6% | -20% | 1% | -98* | 13µM* | -2%
CCC12CN3CC(C)(CN(C1)C3c1c[nH]c3ccc(OC)cc13)C2=O (stereo not given) | -8% | · | -3% | -5 | -8% | ·
O=c1c2ccccc2nc(SCc2cn3ccsc3n2)n1-c1ccc(F)cc1 | 9% | 20% | -9% | -77* | ? | 5%
SMILES | Sm TGR block | RE007 growth inh | Tb PYK inh | HCMV antiviral | FMDV antiviral | FBPA Giardia inh
O=C(COC(=O)c1ccc(S(=O)(=O)NCc2ccco2)cc1)c1ccccc1 | 1% | -10% | -1% | 52 | 22% | 4%
O=C(CCl)N(CCCNC(=O)C(F)(F)F)c1ccc([N+](=O)[O-])cc1 | 2.8µM* | -2% | -4% | -101* | 20µM* | 0%
CCc1nnc(NC(=O)CSc2nnc(-c3ccccc3O)n2CC)s1 | 10% | 11% | -15% | 9 | -5% | 4%
Cc1ccc(S(=O)(=O)N2CCCc3cc(NS(=O)(=O)c4ccc(F)c(C)c4)ccc32)cc1 | 5% | · | 1% | -60* | -40% | ·
C=CCOc1ccc(CN(C)C(=O)CNC(=O)c2ccc(-c3ccccc3)cc2)cc1 | -8% | -15% | 4% | -81* | 13µM* | ·
CCCOc1ccc(CNC(=O)C2CCN(c3nc4ccccc4nc3C(F)(F)F)CC2)cc1 | 3% | · | -7% | 16 | -28% | ·
Cc1ccc(-c2cc(C(=O)NN3CCOCC3)c3cc(Br)ccc3n2)o1 | 10µM* | -7% | -15% | ? | -19% | -20%
C[C@@H]1CN(Cc2ccc3c(c2)CN(Cc2cccc4cccnc24)CCO3)C[C@H](C)O1 | · | · | · | · | 2% | ·
Cc1ccc(Cl)cc1N1CCN(C(=O)c2noc(C(C)C)c2[N+](=O)[O-])CC1 | 0% | -1% | 0% | -92* | -28% | 9%
O=C(Nc1ccncc1)c1cccn(Cc2ccccc2)c1=O | ? | 5% | 3% | -75* | ? | 2%
O=C1Nc2ccccc2C(=O)C1(Cl)Cc1ccccc1 (stereo not given) | 6% | -2% | 4.5µM* | 86 | ? | -19%
Cc1c2cnn(-c3ccccc3)c(=O)c2c(C)n1CC(=O)NCc1ccccc1Br | 1% | · | 2% | -13 | -18% | ·
O=C(Nc1cccc(S(=O)(=O)N2CCOCC2)c1)c1ccc2c(=O)n3c(nc2c1)CCCCC3 | -32% | -3% | 1% | -84* | ? | 2%
O[C@@H]1CN(CC2CCCCC2)[C@@H](c2ccccc2)C[C@H]1n1cc(C2CC2)nn1 | · | -16% | -2% | -21 | -19% | ·
CC(=O)N1CCCc2cc(S(=O)(=O)N(C)CC(=O)Nc3ccc(F)c(Cl)c3)ccc21 | -8% | · | -2% | -27 | ? | ·
Cc1cc(Sc2nnc(N)s2)c2ccccc2n1 | 4µM* | 11% | -2% | -108* | 14µM* | -1%
O=C(c1ccc2c(=O)n(CCc3ccccc3)c(=O)[nH]c2c1)N1CCN(c2ccc(Cl)cc2)CC1 | -3% | · | 5% | -30 | 16µM* | ·
CC/C(=N/Nc1ccc(Cl)cc1)c1cnnc(SC)n1 | -20% | -7% | 2% | 1 | 10% | -4%

High-throughput results: PubChem BioAssay, National Center for Advancing Translational Sciences (NCATS)
